# Unmarked numbers belong to inactive results. Results filed as inconclusive are left out. Entries that show only a call come without a potency. The source made the active and inactive calls. Calls follow the shape of the dose curve; as a rule, active = well fitted curve in the direction sought with a large enough effect in the repeat runs; inconclusive = weak or mixed curves; inactive = no such curve, though single readings can be large; an effect the other way counts as inactive or inconclusive.
# Key:
# [1] = A CellTox Green Cytotoxicity Assay to monitor cytotoxicity in HEK293 cells - 40 hour (AID 1224871); also: nearly all actives have a fitted effect of over 45% in size
# Method in brief: (§1)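 Real-time, in one plate: 600 HEK293 cells/well with dead-cell DNA dye, pinned compound after 5 h, 37 C incubation over 40 h; viable cells give no appreciable fluorescence.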
# [2] = qHTS RealTime-Glo MT Cell Viability Assay in HEK293 cells - 16 hour (AID 1224872); also: top concentration of the series differs between compounds; nearly all actives have a fitted effect of over 50% in size
# Method in brief: (§2)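 Reads taken at 0, 8, 16, 24, 32 and 40 h from the same wells. HEK293 cells (600/well) carried RealTime-Glo reagents from seeding, with compound added after a 5 h settle at 37 C.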
# [3] = qHTS RealTime-Glo MT Cell Viability Assay in HepG2 cells - 8 hour (AID 1224873); also: nearly all actives have a fitted effect of over 55% in size
# Method in brief: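 HepG2 cells (600/well) mixed with RealTime-Glo MT reagent, settled 5 h at 37 C/5% CO2 before compound addition. Nonlytic NanoLuc luminescence from viable-cell prosubstrate reduction read repeatedly during 40 h treatment at 37 C.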
# [4] = qHTS RealTime-Glo MT Cell Viability Assay in HEK293 cells - 40 hour (AID 1224874); conditions: RealTime-Glo luminescence; max response: hits give low values; also: nearly all actives have a fitted effect of over 50% in size
# Method in brief: (§3)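 Kinetic, non-lysing viability readout. Seed HEK293 (600/well) with reagent, incubate 5 h at 37 C/5% CO2, pin 23 nL compound in DMSO, incubate at 37 C, read luminescence at 0, 8, 16, 24, 32, 40 h.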
# [5] = A CellTox Green Cytotoxicity Assay to monitor cytotoxicity in HEK293 cells - 24 hour (AID 1224875); also: series mostly up to about 77 µM; nearly all actives have a fitted effect of over 45% in size
# Method in brief: as §1
# [6] = A CellTox Green Cytotoxicity Assay to monitor cytotoxicity in HepG2 cells - 16 hour (AID 1224876); also: nearly all actives have a fitted effect of over 45% in size
# Method in brief: (§4)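 Cytotoxicity was tracked as dead-cell DNA fluorescence in HepG2 cells treated with test compounds at 37 C; each time-point value comes from one kinetic series spanning 0, 8, 16, 24, 32 and 40 h.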
# [7] = qHTS RealTime-Glo MT Cell Viability Assay in HepG2 cells - 32 hour (AID 1224877); also: nearly all actives have a fitted effect of over 55% in size
# Method in brief: (§5)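 HepG2 suspension premixed with RealTime-Glo reagents is plated at 600 cells per well and left 5 h at 37 C/5% CO2. Compounds in DMSO then go in, and bioluminescence reflecting viable cell number is recorded over 40 h.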
# [8] = qHTS RealTime-Glo MT Cell Viability Assay in HEK293 cells - 0 hour (AID 1224880); also: top concentration of the series differs between compounds; nearly all actives have a fitted effect of over 45% in size
# Method in brief: as §3
# [9] = A CellTox Green Cytotoxicity Assay to monitor cytotoxicity in HEK293 cells - 32 hour (AID 1224881); also: nearly all actives have a fitted effect of over 40% in size
# Method in brief: as §1
# [10] = A CellTox Green Cytotoxicity Assay to monitor cytotoxicity in HepG2 cells - 0 hour (AID 1224882); also: nearly all actives have a fitted effect of over 35% in size
# Method in brief: as §4
# [11] = A CellTox Green Cytotoxicity Assay to monitor cytotoxicity in HepG2 cells - 32 hour (AID 1224883); also: nearly all actives have a fitted effect of over 50% in size
# Method in brief: as §4
# [12] = qHTS RealTime-Glo MT Cell Viability Assay in HepG2 cells - 16 hour (AID 1224885); also: nearly all actives have a fitted effect of over 50% in size
# Method in brief: as §5
# [13] = qHTS RealTime-Glo MT Cell Viability Assay in HEK293 cells - 24 hour (AID 1224886)
# Method in brief: as §2
# [14] = qHTS RealTime-Glo MT Cell Viability Assay in HEK293 cells - 8 hour (AID 1224887)
# Method in brief: as §3
# [15] = A CellTox Green Cytotoxicity Assay to monitor cytotoxicity in HEK293 cells - 16 hour (AID 1224888); also: nearly all actives have a fitted effect of over 35% in size
# Method in brief: as §1
# [16] = qHTS RealTime-Glo MT Cell Viability Assay in HepG2 cells - 0 hour (AID 1224889); also: nearly all actives have a fitted effect of over 50% in size
# Method in brief: as §5
# [17] = A CellTox Green Cytotoxicity Assay to monitor cytotoxicity in HepG2 cells - 8 hour (AID 1224890); also: nearly all actives have a fitted effect of over 45% in size
# Method in brief: as §4
# [18] = A CellTox Green Cytotoxicity Assay to monitor cytotoxicity in HepG2 cells - 40 hour (AID 1224879); also: nearly all actives have a fitted effect of over 40% in size; also: potency is read from the fitted curve at half-maximal effect
# Method in brief: as §4
# [19] = A CellTox Green Cytotoxicity Assay to monitor cytotoxicity in HEK293 cells - 8 hour (AID 1224884); also: nearly all actives have a fitted effect of over 35% in size
# Method in brief: as §1
# [20] = A CellTox Green Cytotoxicity Assay to monitor cytotoxicity in HepG2 cells - 24 hour (AID 1224878); also: nearly all actives have a fitted effect of over 45% in size
# Method in brief: as §4
compound,measurement,setting,value
CCC(C)C(C)(COC(N)=O)COC(N)=O (configuration not stated),Potency,[1],inactive
same,Potency,[2],inactive
same,outcome,[3],inactive
same,max response,[4],3.68%
same,Potency,[5],inactive
same,Potency,[6],inactive
same,Potency,[7],inactive
same,outcome,[8],inactive
same,Potency,[9],inactive
same,outcome,[10],inactive
same,Potency,[11],inactive
same,Potency,[12],inactive
same,Potency,[13],inactive
same,Potency,[14],inactive
same,Potency,[15],inactive
same,outcome,[16],inactive
same,Potency,[17],inactive
CS(=O)(=O)c1ccc(C(=O)C2C(=O)CCCC2=O)c(Cl)c1COCC(F)(F)F,Potency,[1],inactive
same,Potency,[2],inactive
same,outcome,[3],inactive
same,max response,[4],2.82%
same,Potency,[5],inactive
same,Potency,[6],inactive
same,Potency,[7],inactive
same,Potency,[18],inactive
same,Potency,[9],inactive
same,outcome,[10],inactive
same,Potency,[11],inactive
same,Potency,[19],inactive
same,Potency,[12],inactive
same,Potency,[13],inactive
same,Potency,[14],inactive
same,Potency,[15],inactive
same,outcome,[16],inactive
same,Potency,[17],inactive
NCCOS(=O)(=O)O,Potency,[1],inactive
same,Potency,[2],inactive
same,outcome,[3],inactive
same,max response,[4],1.3%
same,Potency,[5],inactive
same,Potency,[6],inactive
same,Potency,[7],inactive
same,Potency,[18],inactive
same,outcome,[8],inactive
same,Potency,[9],inactive
same,outcome,[10],inactive
same,Potency,[11],inactive
same,Potency,[19],inactive
same,Potency,[12],inactive
same,Potency,[13],inactive
same,Potency,[14],inactive
same,Potency,[15],inactive
same,outcome,[16],inactive
same,Potency,[17],inactive
CC(C)(N)Cc1ccccc1Cl,Potency,[1],inactive
same,Potency,[2],inactive
same,outcome,[3],inactive
same,max response,[4],1.76%
same,Potency,[5],inactive
same,Potency,[6],inactive
same,Potency,[7],inactive
same,Potency,[18],inactive
same,Potency,[9],inactive
same,outcome,[10],inactive
same,Potency,[11],inactive
same,Potency,[12],inactive
same,Potency,[13],inactive
same,Potency,[15],inactive
same,outcome,[16],inactive
same,Potency,[17],inactive
CCCN1CCC[C@@H]2Cc3[nH]ncc3C[C@H]21,Potency,[1],inactive
same,Potency,[2],inactive
same,outcome,[3],inactive
same,max response,[4],2.6%
same,Potency,[5],inactive
same,Potency,[6],inactive
same,Potency,[7],inactive
same,Potency,[18],inactive
same,outcome,[8],inactive
same,Potency,[9],inactive
same,outcome,[10],inactive
same,Potency,[11],inactive
same,Potency,[19],inactive
same,Potency,[12],inactive
same,Potency,[13],inactive
same,Potency,[14],inactive
same,Potency,[15],inactive
same,outcome,[16],inactive
same,Potency,[17],inactive
C[C@H](N)C(=O)c1ccccc1,Potency,[1],inactive
same,Potency,[2],inactive
same,outcome,[3],inactive
same,max response,[4],-10.2%
same,Potency,[5],inactive
same,Potency,[6],inactive
same,Potency,[7],inactive
same,Potency,[20],inactive
same,Potency,[9],inactive
same,outcome,[10],inactive
same,Potency,[11],inactive
same,Potency,[12],inactive
same,Potency,[13],inactive
same,Potency,[14],inactive
same,Potency,[15],inactive
same,outcome,[16],inactive
same,Potency,[17],inactive
O=C(O)C(Br)(Br)Br,Potency,[1],inactive
same,Potency,[2],inactive
same,outcome,[3],inactive
same,max response,[4],-0.0563%
same,Potency,[5],inactive
same,Potency,[6],inactive
same,Potency,[20],inactive
same,Potency,[18],inactive
same,outcome,[8],inactive
same,Potency,[9],inactive
same,outcome,[10],inactive
same,Potency,[11],inactive
same,Potency,[19],inactive
same,Potency,[12],inactive
same,Potency,[13],inactive
same,Potency,[14],inactive
same,Potency,[15],inactive
same,Potency,[17],inactive
CCN[C@@H](C)Cc1ccccc1,Potency,[2],inactive
same,outcome,[3],inactive
same,max response,[4],-5.07%
same,Potency,[5],inactive
same,Potency,[6],inactive
same,Potency,[7],inactive
same,Potency,[20],inactive
same,Potency,[18],0.154 µM (active)
same,outcome,[8],inactive
same,Potency,[9],inactive
same,outcome,[10],inactive
same,Potency,[11],inactive
same,Potency,[19],inactive
same,Potency,[12],inactive
same,Potency,[13],inactive
same,Potency,[15],inactive
same,outcome,[16],inactive
same,Potency,[17],inactive
O=C(Cl)/C=C/C(=O)Cl,Potency,[1],inactive
same,Potency,[2],inactive
same,outcome,[3],inactive
same,Potency,[5],inactive
same,Potency,[6],inactive
same,Potency,[7],inactive
same,Potency,[20],inactive
same,Potency,[18],inactive
same,outcome,[8],inactive
same,Potency,[9],inactive
same,outcome,[10],inactive
same,Potency,[11],inactive
same,Potency,[19],inactive
same,Potency,[13],inactive
same,Potency,[14],inactive
same,Potency,[15],inactive
same,outcome,[16],inactive
same,Potency,[17],inactive
Clc1cc2c(cc1Cl)Oc1cc(Cl)c(Cl)cc1O2,cytotoxicity increase,[1],-35.9% [at 0.29 µM]
same,"viability change, negative = cytotoxic",[3],0.0568% [at 0.29 µM]
same,activity change,[5],"-30.3% [at 0.29 µM, hits give high values]"
same,cytotoxicity increase,[6],-1.02% [at 0.29 µM]
same,"activity change, negative = cytotoxic",[7],1.14% [at 0.29 µM]
same,cytotoxicity,[20],2.11% [at 0.29 µM]
same,Potency,[18],0.0268 µM (active)
same,"activity change, negative = cytotoxicity",[8],-12.5% [at 0.29 µM]
same,cytotoxicity increase,[9],-34% [at 0.29 µM]
same,cytotoxicity,[10],-1.33% [at 0.29 µM]
same,cytotoxicity increase,[11],4.82% [at 0.29 µM]
same,cytotoxicity increase,[19],-18.7% [at 0.29 µM]
same,"activity change, negative = cytotoxic",[12],2.3% [at 0.29 µM]
same,activity change,[15],"-25.8% [at 0.29 µM, hits give high values]"
same,"activity change, negative = cytotoxicity",[16],7.93% [at 0.29 µM]
same,cytotoxicity increase,[17],-6.05% [at 0.29 µM]
C(COCC1CO1)OCC1CO1 (configuration not stated),Potency,[1],inactive
same,Potency,[2],inactive
same,outcome,[3],inactive
same,Potency,[5],inactive
same,Potency,[6],inactive
same,Potency,[7],inactive
same,outcome,[8],inactive
same,Potency,[9],inactive
same,outcome,[10],inactive
same,Potency,[11],inactive
same,Potency,[19],inactive
same,Potency,[12],inactive
same,Potency,[13],inactive
same,Potency,[15],inactive
same,outcome,[16],inactive
same,Potency,[17],inactive
C=CC=O,Potency,[1],inactive
same,Potency,[2],inactive
same,outcome,[3],inactive
same,Potency,[5],inactive
same,Potency,[6],inactive
same,Potency,[7],inactive
same,Potency,[18],inactive
same,outcome,[8],inactive
same,Potency,[9],inactive
same,outcome,[10],inactive
same,Potency,[11],inactive
same,Potency,[12],inactive
same,Potency,[13],inactive
same,Potency,[14],inactive
same,Potency,[15],inactive
same,outcome,[16],inactive
same,Potency,[17],inactive
CC#Cc1cc(C)nc(Nc2ccccc2)n1,Potency,[1],inactive
same,outcome,[3],inactive
same,Potency,[5],inactive
same,Potency,[6],inactive
same,Potency,[7],inactive
same,Potency,[20],inactive
same,Potency,[18],inactive
same,outcome,[8],inactive
same,Potency,[9],inactive
same,outcome,[10],inactive
same,Potency,[11],inactive
same,Potency,[12],inactive
same,Potency,[15],inactive
same,outcome,[16],inactive
same,Potency,[17],inactive
O=c1[nH]oc2c1CCNC2,Potency,[1],inactive
same,Potency,[2],inactive
same,outcome,[3],inactive
same,max response,[4],5.54%
same,Potency,[5],inactive
same,Potency,[7],inactive
same,Potency,[9],inactive
same,outcome,[10],inactive
same,Potency,[19],inactive
same,Potency,[13],inactive
same,Potency,[15],inactive
same,outcome,[16],inactive
same,Potency,[17],inactive
